Among the data in PubChem BioAssay (NCI) are growth values, retold here.

Some test systems named below: SR leukemia; RPMI-8226 leukemia; OVCAR-8 ovarian; OVCAR-5 ovarian; OVCAR-4 ovarian; SK-OV-3 ovarian; IGROV1 ovarian; OVCAR-3 ovarian; HS 578T breast; T-47D breast; BT-549 breast; MDA-MB-435 melanoma; SW-620 colon; MCF7 breast; HCT-116 colon; HCC-2998 colon; KM12 colon; NCI/ADR-RES ovarian.
Assay in all cases: NCI-60 one-dose screen, 48 h (100 = growth as untreated, 0 = no growth, -100 = all killed)
Details in all cases: 10 µM unless noted

Molecules are shown by their SMILES. Compounds without any hit were thinned out: in the full panel of roughly 83,000, 20% have a hit.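 Single-concentration screen, 48 h exposure, 96-well plates. Endpoint: percent growth. Below 10 = active.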 Unmarked numbers belong to inactive results. Active and inactive are the calls of the source.

`N/C(=N\C(N)=N\c1nc2ccccc2s1)c1ccncc1Cl`: the growth was 39.4% in the experiment with SR leukemia; 11.6% in the experiment on RPMI-8226 leukemia; 49% with OVCAR-8 ovarian; 61.1% in the experiment with OVCAR-5 ovarian; 104% with OVCAR-4 ovarian; 41.8% with SK-OV-3 ovarian. Moreover, the growth with IGROV1 ovarian is 34.2%; in the experiment on OVCAR-3 ovarian it was 19.8%; in the experiment with HS 578T breast, 35.7%; with T-47D breast, 55.4%; with BT-549 breast, 43.8%; with MDA-MB-435 melanoma, 6.13% (active). Also, the growth in the experiment with SW-620 colon was 24.1%; with MCF7 breast, 75.6%; in the experiment on HCT-116 colon, 23.3%; in the experiment on HCC-2998 colon, 76.6%; in the experiment with KM12 colon it was 24.1%.
As for `COc1cc2nc(Cl)nc(Nc3cccc(C4=Nc5c(N)nc(N)nc5NC(c5ccc(Cl)cc5)C4)c3)c2cc1OC` (stereo unspecified), the growth was -8.05% (active) in the experiment with SR leukemia; -18.9% (active) with RPMI-8226 leukemia; 29.1% with OVCAR-8 ovarian; 114% in the experiment with OVCAR-5 ovarian; 101% in the experiment with OVCAR-4 ovarian; 124% in the experiment with SK-OV-3 ovarian. The growth in the experiment with IGROV1 ovarian is 87.9%; with OVCAR-3 ovarian, 62.6%; in the experiment on HS 578T breast it was 88.6%; with T-47D breast, 81.7%; in the experiment on BT-549 breast it was 85.2%; in the experiment on MDA-MB-435 melanoma it was 6.34% (active). For the same compound, the growth in the experiment with SW-620 colon was 11.2%; with MCF7 breast, 13%; in the experiment with HCT-116 colon, -44.8% (active); in the experiment with HCC-2998 colon, 4.35% (active); in the experiment on KM12 colon it was 14.1%.
Take `COc1c(N2CC3CCCNC3C2)c(F)cc2c(=O)c(C(=O)N/N=C/c3c[nH]c4ccccc34)cn(C3CC3)c12` (stereo unspecified): the growth is -12.2% (active) with SR leukemia; 78.2% in the experiment on RPMI-8226 leukemia; 99% with OVCAR-8 ovarian; 116% in the experiment with OVCAR-5 ovarian; 106% with OVCAR-4 ovarian; 130% in the experiment on SK-OV-3 ovarian. Also, the growth was 97.9% in the experiment on IGROV1 ovarian; 103% in the experiment with OVCAR-3 ovarian; 110% in the experiment on HS 578T breast; 116% with T-47D breast; 100% with BT-549 breast; 105% in the experiment with MDA-MB-435 melanoma. For the same compound, the growth in the experiment with SW-620 colon was 90.7%; in the experiment on MCF7 breast, 55%; in the experiment with HCT-116 colon, 56.7%; with HCC-2998 colon it was 119%; in the experiment on KM12 colon, 98.7%.
As for `COc1cc(/C=C2\C(=O)Nc3cc(Cl)ccc32)ccc1OCc1ccc(F)cc1`, the growth with SR leukemia was 97.5%; with RPMI-8226 leukemia it was 113%; with OVCAR-8 ovarian, 98.7%; in the experiment with OVCAR-5 ovarian it was 98.6%; with OVCAR-4 ovarian, 83.2%; with SK-OV-3 ovarian, 97.2%. Moreover, the growth with IGROV1 ovarian is 72.7%; in the experiment on OVCAR-3 ovarian, 102%; in the experiment on HS 578T breast it was 91.7%; in the experiment with T-47D breast it was 94.1%; with BT-549 breast it was 95.7%; with MDA-MB-435 melanoma it was 103%. The growth is 98.2% in the experiment on SW-620 colon; 57.1% in the experiment on MCF7 breast; 92.9% in the experiment on HCT-116 colon; 96.8% with HCC-2998 colon; 102% with KM12 colon.
On to `COc1cc(OC)c(/C=C/S(=O)(=O)Cc2ccc(OC)c(NCC(=O)NO)c2)c(OC)c1`, for which the growth is 12.2% in the experiment with SR leukemia; 20.2% with RPMI-8226 leukemia; 8.29% (active) with OVCAR-8 ovarian; 33.6% in the experiment with OVCAR-5 ovarian; 45.3% in the experiment with OVCAR-4 ovarian; 37.3% in the experiment on SK-OV-3 ovarian. In addition, the growth with IGROV1 ovarian was 9.44% (active); in the experiment on OVCAR-3 ovarian it was 2.98% (active); in the experiment with HS 578T breast, 17%; with T-47D breast it was 74.3%; with BT-549 breast, 11.6%; with MDA-MB-435 melanoma it was -8.04% (active). Further, the growth was 28.3% in the experiment with SW-620 colon; 11% with MCF7 breast; 3.2% (active) in the experiment with HCT-116 colon; 14.2% in the experiment on HCC-2998 colon; 4.53% (active) in the experiment with KM12 colon.
Consider `Oc1cccc2ccc(-c3nnc(SCc4ccc(O)c5ncccc45)n3-c3ccccc3)nc12`, for which the growth in the experiment on SR leukemia is 31.2%; in the experiment with RPMI-8226 leukemia it was 15.6%; in the experiment with OVCAR-8 ovarian it was 6.56% (active); in the experiment with OVCAR-5 ovarian it was 47.8%; in the experiment on OVCAR-4 ovarian it was 16.8%; in the experiment with SK-OV-3 ovarian, 12.1%. Besides, the growth in the experiment on IGROV1 ovarian was 11.2%; in the experiment with OVCAR-3 ovarian, 28.3%; in the experiment with HS 578T breast, 18.5%; in the experiment with T-47D breast it was 9.55% (active); in the experiment on BT-549 breast, 26.1%; in the experiment on MDA-MB-435 melanoma it was 17%. Also, the growth is 16.4% in the experiment on SW-620 colon; 6.09% (active) in the experiment with MCF7 breast; 10.5% with HCT-116 colon; 28.2% with HCC-2998 colon; 10.9% with KM12 colon.
As for `O=C(c1ccc(O)cc1)[C@@H]1CN[C@@]2(C(=O)Nc3ccccc32)[C@H]1c1ccc(F)cc1`, the growth with SR leukemia is 87.5%; in the experiment on RPMI-8226 leukemia, 95.4%; in the experiment on OVCAR-8 ovarian it was 99.2%; with OVCAR-5 ovarian, 104%; in the experiment on OVCAR-4 ovarian, 102%; in the experiment on SK-OV-3 ovarian, 115%. Besides, the growth with IGROV1 ovarian was 95.3%; in the experiment with OVCAR-3 ovarian, 117%; in the experiment with HS 578T breast it was 110%; in the experiment with T-47D breast, 99.3%; in the experiment with BT-549 breast, 79.7%; with MDA-MB-435 melanoma, 107%. For the same compound, the growth in the experiment on SW-620 colon is 105%; with MCF7 breast it was 99%; in the experiment on HCT-116 colon it was 104%; in the experiment with HCC-2998 colon, 113%; with KM12 colon, 102%.
Take `C[C@@H](Nc1c(C#N)cnc2ccc(-c3cnc(Cl)c(NS(C)(=O)=O)c3)cc12)c1ccccc1`: the growth was -14.1% (active) in the experiment with SR leukemia; -34.9% (active) in the experiment with RPMI-8226 leukemia; 16.3% in the experiment with OVCAR-8 ovarian; 4.76% (active) in the experiment on OVCAR-5 ovarian; 0.536% (active) in the experiment on OVCAR-4 ovarian; -7.04% (active) in the experiment with SK-OV-3 ovarian. For the same compound, the growth is -30.4% (active) in the experiment on IGROV1 ovarian; 4.33% (active) in the experiment with OVCAR-3 ovarian; -15.9% (active) in the experiment on HS 578T breast; 31.5% in the experiment on NCI/ADR-RES ovarian; 0.239% (active) with T-47D breast; 8.87% (active) with MDA-MB-435 melanoma. Further, the growth is 9.39% (active) in the experiment with SW-620 colon; 6.51% (active) in the experiment on MCF7 breast; 4.05% (active) in the experiment on HCT-116 colon; 16.7% with HCC-2998 colon; 15.1% in the experiment on KM12 colon.
